Data reported in PubChem BioAssay (NCI).
The panel holds about 83,000 compounds, 20% with a hit somewhere; the sample as a whole holds those more often.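 The test compound was applied at a single concentration to cells in 96-well plates for 48 hours, and percent growth was recorded.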 A number with no mark means an inactive call. Calls of active or inactive are those of the source.

Each molecule was assayed on HT29 colon (assay: NCI-60 one-dose screen, 48 h (100 = growth as untreated, 0 = no growth, -100 = all killed)). Details: 10 µM.
Procedure: Growth inhibition of the HT29 human tumor cell line is measured as a screen for anti-cancer activity. Cells are grown in 96 well plates and exposed to the test compound for 48 hours. Compounds are tested at a single concentration, which is 10^-5 M for most compounds. The reported endpoint is percent growth (GI% or GIPRCNT), where numbers from 0 - 100% represent growth inhibition, and numbers from -100% - 0 represent cell death. For example, a value of 40 represents 60% growth inhibition. A value of 0 means no net growth occurred over the course of the experiment. A value of -40 indicates 40% of cells at the beginning of the experiment died by the end of the experiment. A value of -100 means all cells are dead at the end of the experiment.
NCI-60 Human Tumor Cell Lines Screen was performed using the standard one-dose NCI protocol, which is described in more detail at https://dtp.cancer.gov/discovery_development/nci-60/default.htm.
Compounds with GIPRCNT values below 10 were considered active. Activity score was based on GIPRCNT using the following formula: […]
Score is 0 for GIPRCNT values of 100 or above, 50 for GIPRCNT values of 0, and 100 for GIPRCNT values of -100.
For `CN(C)/N=C/c1ccccc1O`, the growth was 111%.
For `COc1cc2c3cc1Oc1c(OC)c(OC)cc4c1C(Cc1ccc(O)c(c1)Oc1ccc(cc1)CC3N(C)CC2)N(C)CC4` (stereo not given), the growth was -21.8% (active).
For `COS(=O)(=O)c1ccc(Br)cc1`, the growth was 107%.
`CC(=O)c1cc2c(cc1F)C(C)(C)CCC2(C)C` showed a growth of 106%.
With `O=C(NCO)c1ccccc1` the growth was 109%.
Work on `COc1ncnc2c1cnn2C` yielded a growth of 107%.
For `CC(C)NC(=O)OCc1c(COC(=O)NC(C)C)c(-c2ccc(Cl)c(Cl)c2)n2c1SCC2`, the growth was 62.1%.
In the case of `CC(=O)OCC1CCCO1` (stereo not given), the growth is reported as 101%.
Molecule `CC(=O)c1ccc2c(ccc3ccccc32)c1` has a growth of 95.6%.
`CC(O)COc1ccc(-c2ccccc2)cc1` (stereo not given) showed a growth of 116%.
`C/C(=N\O)C1(O)CCCCC1` was tested, and the growth was 110%.
`CCOC(=O)c1[nH]c(C)c(C(=O)O)c1C` gave a growth of 105%.
In the case of `CC1(C)/C(=C\CO)C2CCC1C2` (stereo not given), the growth is reported as 109%.
`Cc1cc(OCCO)cc(C)c1Cl` showed a growth of 113%.
In the case of `CCCCCCCCOC(=O)c1ccccn1`, the growth is reported as 96.2%.
`CCCCC(O)c1ccccc1` (stereo not given) was tested, and the growth was -11.4% (active).
Work on `CN(C)c1ccc(CNC(C(=O)c2ccccc2)c2ccccc2)cc1` (stereo not given) yielded a growth of 82.6%.
For `CC1OC(Oc2c(-c3ccc(O)c(O)c3)oc3cc(O)cc(O)c3c2=O)C(O)C(O)C1O` (stereo not given), the growth was 107%.
`O=c1cc(-c2ccccc2)nc2cc(-c3ccco3)[nH]n12` showed a growth of 102%.
`CCCCC1C(=O)N(c2ccccc2)N(c2ccccc2)C1=O` gave a growth of 104%.
`O=C(Nc1ccccc1)OCCc1ccccc1` was tested, and the growth was 95%.
Work on `CCCC(C)OCC(=O)O` (stereo not given) yielded a growth of 109%.
In the case of `CCCCNC(=O)C(=O)NCCCC`, the growth is reported as 120%.
`C/C(O)=C(\C=N\C(N)=S)C(=O)Nc1ccccc1` gave a growth of 101%.
Molecule `C[N+](C)=c1ccc2nc3c(cc(Nc4ccccc4)c4ccccc43)oc-2c1` has a growth of 52.2%.
Work on `O=C(N/N=C\c1cc(Br)cc(Br)c1O)N/N=C/c1cc(Br)cc(Br)c1O` yielded a growth of 105%.
Work on `[O-][N+](=Nc1cccc(Cl)c1)c1cccc(Cl)c1` yielded a growth of 106%.
`CNC(=O)c1ccccc1CC1(O)c2ccccc2Oc2ccccc21` was tested, and the growth was 7.73% (active).
`NCC(=O)CCC(=O)O` was tested, and the growth was 104%.
`O=C(NCCNC(=O)c1ccc(Cl)cc1Cl)c1ccc(Cl)cc1Cl` was tested, and the growth was 118%.
Work on `COc1cc(-c2ccc(NC(=O)NC3CC3)c(OC)c2)ccc1NC(=O)NC1CC1` yielded a growth of 48.6%.
For `N#CC(=Nc1cccc(F)c1)C1=C(O)c2ccccc2C1=O`, the growth was 105%.
Molecule `CCOC(=O)C/C(C)=N\O` has a growth of 98.9%.
In the case of `CC(C)OC(C(=O)O)c1ccccc1` (stereo not given), the growth is reported as 109%.
`Cc1cccc([N+](=O)[O-])c1Cl` was tested, and the growth was 112%.
`CC(C)CCCC(=O)O` showed a growth of 104%.
`CCCCCCCCCCCCCCCCC1CC(=O)OC1=O` (stereo not given) gave a growth of 109%.
`Cc1cc(=O)n(-c2ccc(F)cc2)[nH]1` gave a growth of 105%.
For `COc1ccc(NC(=O)CCl)cc1`, the growth was 67.3%.
Work on `O=c1[nH]cc(Cl)cc1O` yielded a growth of 97.3%.
